Assay results reported in PubChem BioAssay (NCI).
Several values for one entry are separate records, joined by “and”; a condition that tells them apart may be missing. Equal entries are not always repeated. This is part of a sample that, as a whole, favours compounds with a hit. Of some 83,000 tested, about 20% had one in any assay.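 Cells were grown in 96-well plates and exposed to the test compound at a single concentration for 48 hours; results are reported as percent growth, with values below 10 considered active.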 Unmarked numbers belong to inactive results. Activity calls are given as the source filed them.

Test system: MDA-MB-468 breast
Assay: NCI-60 one-dose screen, 48 h (100 = growth as untreated, 0 = no growth, -100 = all killed)
Details: 10 µM unless noted

SMILES	growth
CCOc1ccccc1/C=N/Nc1nc2ccccc2o1	28.1%
Cc1ccc2oc(=O)cc(C3C(C#N)=C(N)Oc4c3ccc3ccccc43)c2c1 (centres undefined)	63.8%
Cc1ccc(-n2cc(/C=C/C(=O)c3ccc(O)cc3)c(-c3ccc(S(C)(=O)=O)cc3)n2)cc1	93.8%
O=C1NC(=O)/C(=C/c2ccc(OCc3cc4ccccc4nc3Cl)cc2)S1	92%
CCOC(=O)N[C@H]1CCc2cc(OC)c(OC)c(OC)c2-c2ccc(SC)c(=O)cc21	-36.8% (active)
COC(=O)/C=C/c1c(C2(C)NC(=O)c3ccccc3N2)c(=O)oc2ccc(Cl)cc12 (centres undefined)	88.7%
O=C1Nc2c(ccc(Cl)c2Cl)/C1=C\c1cc(C(F)(F)F)cc(C(F)(F)F)c1	7.18% (active)
COc1ccc(/C=C2\c3cc(OC)c(OC)c(OC)c3CC[C@@H]2O)cc1F	13.5%
Nc1nc2c(c(=O)[nH]1)C(c1ccc3c(c1)OCO3)C=C(C(=O)O)N2 (centres undefined)	107%
Cc1cc2c([nH]1)CSc1cc(S(=O)(=O)c3ccccc3)c(=O)[nH]c1-2	24% [100 µM]
CCN(CC)CCCC(C)Nc1nc(-c2ccc(OC)cc2)nc2cc(Cl)ccc12 (centres undefined)	34.8%
COc1ccc2nc(Cl)cc(C)c2c1	94.1% and 91.3%
COc1ccc(C2CC(c3cc(OC)c(OC)c(OC)c3)=NN2C(C)=O)cc1OCC(=O)Nc1nc2ccc(C(F)(F)F)cc2s1 (centres undefined)	84.1%
COc1ccc(C(=O)C2CC2c2ccc(Cl)cc2)cc1 (centres undefined)	98.3%
